Consider six molecules from PubChem BioAssay (NCATS).

The target of assay [1] is Atrial natriuretic peptide receptor 1 (Homo sapiens) (UniProt P16066). Nature of the assay: Natriuretic polypeptide receptor (hNpr1) antagonism - Pilot screen (AID 1347049; calls by dose curve;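 note: HEK293 cells with hNpr1 and GloSensor cGMP luciferase stimulated by 0.1 nM hNppA; agonist-evoked cGMP luminescence read 20 min after hNppA addition; series mostly up to about 58 µM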). In short, it runs like this: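 Receptor antagonism read as cGMP-dependent luminescence in hNpr1/pGS-40F HEK293 cells: pre-read after 30 min compound exposure, post-read 20 min after hNppA agonist at 0.1 nM final, all at room temperature, protected from light; A-71915 titration as control.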

The target in assay [2] is Atrial natriuretic peptide receptor 2 (Homo sapiens) (UniProt P20594). Nature of the assay: Natriuretic polypeptide receptor (hNpr2) antagonism - Pilot subtype selectivity assay (AID 1347050; calls by dose curve). In short, it runs like this: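 Antagonist mode: compounds (LOPAC1280, seven 1:5 dilutions) added 30 min before 1 nM hNppC stimulation of hNpr2-HEK293 cGMP-sensor cells; luminescence read before and 20 min after agonist at ambient temperature.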

The nature of assay [3]: NS1 protein of Zika virus - qHTS assay to identify small molecule inhibitors in human HEK 293 cells (AID 1347053). Note: nearly all actives have a fitted effect of over 55% in size. Note: potency is the fitted concentration of half-maximal effect. In short, it runs like this: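 Compound-treated (1 h pre-infection) HEK 293 cells infected with ZIKV MR766, MOI = 0.5; after 24 h at 37 C, NS1 read by TR-FRET; data normalized to uninfected and infected controls.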
(qHTS replaces the single test concentration by a dilution series.)

The target in assay [4] is T1, Tyrosine-protein phosphatase non-receptor type substrate 1 (Homo sapiens) + Leukocyte surface antigen CD47 (Homo sapiens) (UniProt P78324+Q08722). Nature of the assay: CD47-SIRPalpha protein protein interaction - LANCE assay qHTS validation (AID 1347057; active = well fitted curve in the direction sought with a large enough effect in the signal ratio, with a control signal flat, not every such curve was filed as active; the % refers to the signal ratio; note: series mostly up to about 38 µM). In short, it runs like this:
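Inhibition of soluble CD47/SIRPalpha ectodomain association by titrated compounds, measured as 665/615 nm time-resolved FRET ratio after sequential 30 min room-temperature incubations.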
On the technique in general: Time-resolved FRET reads energy transfer from a long-lived donor to a nearby acceptor.

Assay [5] concerns the target T1, Tyrosine-protein phosphatase non-receptor type substrate 1 (Homo sapiens) + Leukocyte surface antigen CD47 (Homo sapiens). Kind of assay: CD47-SIRPalpha protein protein interaction - HTRF assay qHTS validation (AID 1347058; active = well fitted curve in the direction sought with a large enough effect in the signal ratio, not every such curve was filed as active; the % refers to the signal ratio; note: series mostly up to about 38 µM). In short, it runs like this: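 Soluble extracellular domains (6His-CD47, Avi-tag-biotinylated SIRPalpha) in PBS pH 7.4 with 0.05% IGEPAL CA-630. Compounds were preincubated 30 min at RT with CD47 and anti-His-Eu, then SIRPalpha and SAV-XL665 were added. TR-FRET 665/615 ratio.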

The target is the same in assay [6]. Nature of the assay: CD47-SIRPalpha protein protein interaction - Alpha assay qHTS validation (AID 1347059).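 Note: bead proximity luminescence from CD47 binding SIRPalpha after compound preincubation with SIRPalpha.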 In short, it runs like this: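 AlphaScreen signal between CD47-His (12.5 nM) and biotin-SIRPalpha (25 nM) soluble extracellular domains, bead-captured via Ni-NTA and streptavidin. Compounds, in 7-point titrations, met SIRPalpha 30 min before CD47; PBS pH 7.4 with 0.05% IGEPAL.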

Assay [7] concerns the target Parathyroid hormone/parathyroid hormone-related peptide receptor (Homo sapiens) (UniProt Q03431). Nature of the assay: qHTS for PTHR1 Agonists: Optimization Screen against the NCGC LOPAC library (AID 1347079).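 Note: GloSensor cAMP luminescence in HEK-293 GP2 cells expressing human PTHR1 with IBMX.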 In short, it runs like this: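 HEK-293 GP2 cells, PTHR1 + GloSensor cAMP; 3000 cells/well, o/n. Luciferin + IBMX 0.5mM each (stock), 1 hr 37C. Cpd titration, 1 hr 37C. Lum after 15 min RT. Ctrl M-PTH(1-15) top 10uM.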

Assay [8] is described as follows: qHTS of pediatric cancer cell lines to identify multiple opportunities for drug repurposing: Primary screen for TC32 cells (AID 1347089). Note: nearly all actives have a fitted effect of over 60% in size. In short, it runs like this:
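qHTS, TC32, 48 h drug treatment, CellTiter-Glo luminescence as a proxy for metabolically active cells; primary top concentration 46 µM (MIPE 11-pt, NPC 8-pt); confirmatory 11-pt.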

Assay [9] in a line: qHTS of pediatric cancer cell lines to identify multiple opportunities for drug repurposing: Primary screen for DAOY cells (AID 1347090). Note: series mostly up to about 46 µM; nearly all actives have a fitted effect of over 55% in size. In short, it runs like this:
(§1)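 Cell viability, CellTiter-Glo luminescence; 500-1,000 cells/well, 8- or 11-point titration, 48 h compound exposure at 37 degrees C, 5% CO2. Controls: DMSO neutral, bortezomib 2.3 µM final as positive.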

Assay [10] in a line: qHTS of pediatric cancer cell lines to identify multiple opportunities for drug repurposing: Primary screen for SJ-GBM2 cells (AID 1347091). In short, it runs like this:
as §1

Assay [11] can be described thus: qHTS of pediatric cancer cell lines to identify multiple opportunities for drug repurposing: Primary screen for A673 cells (AID 1347092). Note: nearly all actives have a fitted effect of over 45% in size. Note: potency is the fitted concentration of half-maximal effect. In short, it runs like this:
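Luminescence from CellTiter-Glo, taken after 15 min at room temperature, served as the proxy for metabolically active cells following 48 h treatment. Both potency and efficacy were taken from curves fitted to the titration data.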

Assay [12] in a line: qHTS of pediatric cancer cell lines to identify multiple opportunities for drug repurposing: Primary screen for SK-N-MC cells (AID 1347093). Note: potency is the fitted concentration of half-maximal effect. In short, it runs like this: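 Metabolically active cells were quantified by ATP-dependent luminescence (CellTiter-Glo, 15 min at room temperature) following 48 h treatment. Cells had been plated at 500-1,000 per well and settled for 5 h beforehand.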

Assay [13] can be described thus: qHTS of pediatric cancer cell lines to identify multiple opportunities for drug repurposing: Primary screen for BT-37 cells (AID 1347094). Note: potency is the fitted concentration of half-maximal effect. In short, it runs like this: (§2)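 500-1,000 cells/well; 5 h pre-incubation 37 °C/5% CO2; compound pinned; 48 h; CellTiter-Glo, 15 min RT; luminescence. MIPE 11-pt from 0.78 nM, NPC 8-pt from 0.59 nM final. Bortezomib 2.3 µM final as positive control.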

Assay [14] in a line: qHTS of pediatric cancer cell lines to identify multiple opportunities for drug repurposing: Primary screen for NB-EBc1 cells (AID 1347095). In short, it runs like this: as §2
The nature of assay [15]: qHTS of pediatric cancer cell lines to identify multiple opportunities for drug repurposing: Primary screen for U-2 OS cells (AID 1347096). Note: nearly all actives have a fitted effect of over 50% in size. In short, it runs like this: (§3)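 Cells (500-1,000/well) rested 5 h, then received compounds for 48 h; metabolically active cells were measured by CellTiter-Glo luminescence. Final concentrations spanned up to 46 µM (MIPE, 11-point) or 0.59 nM-46 µM (NPC, 8-point) in primary screens, 11-point in follow-ups.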

The nature of assay [16]: qHTS of pediatric cancer cell lines to identify multiple opportunities for drug repurposing: Primary screen for Saos-2 cells (AID 1347097). Note: nearly all actives have a fitted effect of over 40% in size. In short, it runs like this:
as §2

The nature of assay [17]: qHTS of pediatric cancer cell lines to identify multiple opportunities for drug repurposing: Primary screen for SK-N-SH cells (AID 1347098). Note: nearly all actives have a fitted effect of over 65% in size. Note: potency is the fitted concentration of half-maximal effect. In short, it runs like this:
as §3

Assay [18] is described as follows: qHTS of pediatric cancer cell lines to identify multiple opportunities for drug repurposing: Primary screen for NB1643 cells (AID 1347099). Note: nearly all actives have a fitted effect of over 50% in size. Note: potency is the fitted concentration of half-maximal effect. In short, it runs like this: as §2
The nature of assay [19]: qHTS of pediatric cancer cell lines to identify multiple opportunities for drug repurposing: Primary screen for LAN-5 cells (AID 1347100). Note: potency is the fitted concentration of half-maximal effect. In short, it runs like this:
as §3

Assay [20] in a line: qHTS of pediatric cancer cell lines to identify multiple opportunities for drug repurposing: Primary screen for BT-12 cells (AID 1347101). Note: nearly all actives have a fitted effect of over 25% in size. Note: potency is the fitted concentration of half-maximal effect. In short, it runs like this: as §3

Structures are written as SMILES. Results filed as inconclusive are left out. Active and inactive are the calls of the source. Unless noted, calls come from the whole dose curve; as a rule, active = well fitted curve in the direction sought with a large enough effect; inconclusive = small, poorly fitted or top-dose-only effect, or another doubt; inactive = no such curve, though single readings can be large; an effect the other way counts as inactive or inconclusive.

Chain of Atrial natriuretic peptide receptor 2 (Homo sapiens) (P20594 whole entry, looked up): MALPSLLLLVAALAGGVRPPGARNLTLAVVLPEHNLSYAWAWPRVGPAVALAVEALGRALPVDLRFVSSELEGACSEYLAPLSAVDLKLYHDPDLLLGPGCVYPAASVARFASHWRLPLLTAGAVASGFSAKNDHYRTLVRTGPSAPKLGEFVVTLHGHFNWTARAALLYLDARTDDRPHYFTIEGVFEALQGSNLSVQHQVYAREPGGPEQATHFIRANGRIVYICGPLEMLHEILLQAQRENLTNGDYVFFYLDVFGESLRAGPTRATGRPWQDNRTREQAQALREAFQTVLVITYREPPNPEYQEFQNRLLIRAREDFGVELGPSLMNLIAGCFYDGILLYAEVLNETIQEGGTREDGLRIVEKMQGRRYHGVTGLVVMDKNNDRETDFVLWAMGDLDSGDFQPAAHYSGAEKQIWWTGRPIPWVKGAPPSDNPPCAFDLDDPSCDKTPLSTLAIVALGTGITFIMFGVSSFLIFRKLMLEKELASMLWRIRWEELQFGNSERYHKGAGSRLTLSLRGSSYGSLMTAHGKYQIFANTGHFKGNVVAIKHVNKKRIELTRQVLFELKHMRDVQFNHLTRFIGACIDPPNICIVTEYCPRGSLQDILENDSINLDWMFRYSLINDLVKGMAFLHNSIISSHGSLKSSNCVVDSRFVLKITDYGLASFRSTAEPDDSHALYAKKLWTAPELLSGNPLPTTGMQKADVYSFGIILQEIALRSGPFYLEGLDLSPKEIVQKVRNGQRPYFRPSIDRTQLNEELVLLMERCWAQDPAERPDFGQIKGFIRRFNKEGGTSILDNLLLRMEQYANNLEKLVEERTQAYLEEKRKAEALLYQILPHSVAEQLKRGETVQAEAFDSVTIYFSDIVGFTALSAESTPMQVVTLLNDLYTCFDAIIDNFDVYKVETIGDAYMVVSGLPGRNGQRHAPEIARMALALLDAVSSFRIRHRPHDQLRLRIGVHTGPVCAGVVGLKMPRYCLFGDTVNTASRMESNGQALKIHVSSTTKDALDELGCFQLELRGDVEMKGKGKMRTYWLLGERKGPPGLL
Chain of Parathyroid hormone/parathyroid hormone-related peptide receptor (Homo sapiens) (Q03431 whole entry, looked up): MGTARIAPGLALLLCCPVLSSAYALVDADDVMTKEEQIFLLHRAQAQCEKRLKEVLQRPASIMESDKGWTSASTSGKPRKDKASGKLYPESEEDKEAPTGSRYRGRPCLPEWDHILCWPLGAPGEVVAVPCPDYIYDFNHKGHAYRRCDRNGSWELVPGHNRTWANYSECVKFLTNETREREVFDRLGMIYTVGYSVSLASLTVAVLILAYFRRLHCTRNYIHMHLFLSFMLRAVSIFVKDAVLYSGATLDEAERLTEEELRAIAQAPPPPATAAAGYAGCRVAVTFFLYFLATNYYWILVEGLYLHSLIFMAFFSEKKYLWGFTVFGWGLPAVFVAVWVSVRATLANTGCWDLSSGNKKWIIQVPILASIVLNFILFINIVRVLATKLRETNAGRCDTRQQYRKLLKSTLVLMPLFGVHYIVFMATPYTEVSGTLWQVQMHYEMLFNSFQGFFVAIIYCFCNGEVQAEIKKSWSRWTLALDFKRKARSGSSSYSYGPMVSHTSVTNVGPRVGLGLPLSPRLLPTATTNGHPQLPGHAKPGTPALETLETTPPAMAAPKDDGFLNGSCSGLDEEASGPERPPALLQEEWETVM
Chain of Atrial natriuretic peptide receptor 1 (Homo sapiens) (P16066 whole entry, looked up): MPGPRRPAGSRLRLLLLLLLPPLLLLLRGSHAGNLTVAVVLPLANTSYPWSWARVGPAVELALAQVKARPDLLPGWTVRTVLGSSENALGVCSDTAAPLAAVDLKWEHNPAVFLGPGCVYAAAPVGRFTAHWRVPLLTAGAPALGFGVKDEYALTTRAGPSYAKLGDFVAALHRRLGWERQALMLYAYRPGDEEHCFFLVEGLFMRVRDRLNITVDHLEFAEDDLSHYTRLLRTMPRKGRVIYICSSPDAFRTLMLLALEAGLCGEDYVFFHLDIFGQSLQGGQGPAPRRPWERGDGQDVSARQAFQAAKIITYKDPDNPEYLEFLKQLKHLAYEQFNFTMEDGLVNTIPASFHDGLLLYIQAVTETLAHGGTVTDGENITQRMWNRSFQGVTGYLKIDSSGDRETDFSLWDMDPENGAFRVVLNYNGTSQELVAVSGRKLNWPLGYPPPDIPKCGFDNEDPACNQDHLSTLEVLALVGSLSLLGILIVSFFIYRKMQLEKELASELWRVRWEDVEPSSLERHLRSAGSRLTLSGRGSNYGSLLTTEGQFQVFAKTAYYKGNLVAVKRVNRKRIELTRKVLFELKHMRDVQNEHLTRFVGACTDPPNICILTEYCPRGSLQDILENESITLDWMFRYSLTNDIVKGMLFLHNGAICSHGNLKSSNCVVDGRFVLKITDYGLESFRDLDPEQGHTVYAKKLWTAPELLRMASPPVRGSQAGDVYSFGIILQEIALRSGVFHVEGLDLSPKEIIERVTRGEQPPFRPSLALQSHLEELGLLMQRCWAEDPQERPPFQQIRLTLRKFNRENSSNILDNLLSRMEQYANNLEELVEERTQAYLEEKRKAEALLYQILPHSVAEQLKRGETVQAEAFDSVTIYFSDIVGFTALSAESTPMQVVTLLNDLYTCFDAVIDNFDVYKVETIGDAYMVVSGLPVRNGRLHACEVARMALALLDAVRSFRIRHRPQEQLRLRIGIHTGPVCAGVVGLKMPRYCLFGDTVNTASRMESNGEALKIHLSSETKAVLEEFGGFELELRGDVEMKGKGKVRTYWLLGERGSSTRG
T1 sequence (P78324 whole entry, looked up, the tested form may be a part): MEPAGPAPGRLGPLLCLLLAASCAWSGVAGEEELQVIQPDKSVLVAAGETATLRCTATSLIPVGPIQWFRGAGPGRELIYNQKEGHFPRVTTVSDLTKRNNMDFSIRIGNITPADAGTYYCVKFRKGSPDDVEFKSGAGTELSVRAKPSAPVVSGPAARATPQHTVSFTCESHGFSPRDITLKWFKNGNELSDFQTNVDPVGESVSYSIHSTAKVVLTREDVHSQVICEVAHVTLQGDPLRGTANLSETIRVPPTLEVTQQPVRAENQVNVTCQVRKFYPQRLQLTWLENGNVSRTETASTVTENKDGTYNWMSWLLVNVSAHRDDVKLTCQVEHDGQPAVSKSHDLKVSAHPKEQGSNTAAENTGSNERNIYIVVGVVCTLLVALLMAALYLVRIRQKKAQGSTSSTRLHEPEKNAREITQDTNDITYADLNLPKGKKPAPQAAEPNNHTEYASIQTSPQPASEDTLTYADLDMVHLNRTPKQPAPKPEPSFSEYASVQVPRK
T1 sequence (Q08722 whole entry, looked up, the tested form may be a part): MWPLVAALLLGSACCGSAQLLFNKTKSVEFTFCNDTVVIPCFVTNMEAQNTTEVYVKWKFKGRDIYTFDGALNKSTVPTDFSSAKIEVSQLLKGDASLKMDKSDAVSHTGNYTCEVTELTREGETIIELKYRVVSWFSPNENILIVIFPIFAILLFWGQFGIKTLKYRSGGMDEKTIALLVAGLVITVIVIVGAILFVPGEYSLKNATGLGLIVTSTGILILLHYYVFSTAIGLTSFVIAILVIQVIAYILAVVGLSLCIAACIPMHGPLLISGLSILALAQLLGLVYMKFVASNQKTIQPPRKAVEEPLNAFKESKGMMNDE

For the molecule `COc1ccc(C2CNC(=O)C2)cc1OC1CCCC1` (stereo not given), the Potency entry in assay [1], in assay [2], in assay [3], in [6], in [7] and in [8] was “inactive” in each case. Also, the Potency entry in [9], in [10], in assay [11], in assay [12], in assay [13] and in assay [14] was “inactive” in each case. The Potency result in assay [15], in assay [16], in [17], in assay [18], in assay [19] and in assay [20] was “inactive” each time. The outcome in assay [4] and in assay [5] was inactive.

For `COc1cc2nc(N3CCN(C(=O)c4ccco4)CC3)nc(N)c2cc1OC`, the Potency result in assay [1], in [2], in assay [6], in assay [7], in assay [8] and in [10] was “inactive” in each case. Moreover, in assay [14], the Potency result is “inactive”. Also, the Potency is 9.35 µM (active) in assay [3]; 14.8 µM (active) in assay [11]; 11.8 µM (active) in [12]; 24.3 µM (active) in assay [13]; 27.1 µM (active) in assay [17]; 26.4 µM (active) in assay [18]. Also, the results for the Potency in [19] and in assay [20] were 14.8 µM (active) and 9.53 µM (active), respectively. The outcome in [4] and in [5] was inactive.

Turning to `C[C@](N)(Cc1ccc(O)c(O)c1)C(=O)O`, the Potency entry in [1], in assay [2], in assay [3], in assay [6], in [7] and in assay [8] was “inactive” each time. Moreover, the Potency result in assay [9], in [10], in assay [12], in assay [13], in [14] and in assay [15] was “inactive” each time. Further, the Potency result in assay [16], in assay [18], in assay [19] and in assay [20] was “inactive” in each case. The outcome in assay [4] and in [5] was inactive.

As to `CCCNCC(O)COc1ccccc1C(=O)CCc1ccccc1` (stereo not given), the Potency result in assay [1], in assay [2], in assay [3], in assay [6], in [7] and in [8] was “inactive” each time. Besides, the Potency result in assay [9], in assay [10], in [11], in assay [13], in assay [14] and in [15] was “inactive” each time. Also, the Potency entry in [16] and in [18] was “inactive” in each case. Also, the result in [4] and in assay [5] was inactive. Also, the Potency in assay [17] was 21.7 µM (active).

Consider `CC(C)NCC(O)COc1ccc(CCOCC2CC2)cc1` (stereo not given), for which the Potency result in assay [1], in assay [2], in assay [3], in assay [6], in [7] and in assay [8] was “inactive” in each case. The Potency result in assay [10], in assay [11], in assay [12], in assay [13], in assay [14] and in assay [15] was “inactive” in each case. In addition, the Potency entry in [16], in [17], in assay [18], in [19] and in [20] was “inactive” throughout. The outcome in assay [4] and in assay [5] was inactive.

In the case of `CCN1CCCC1CNC(=O)c1cc(S(=O)(=O)CC)c(N)cc1OC` (stereo not given), the Potency entry in [1], in assay [2], in [3], in assay [6], in assay [7] and in assay [8] was “inactive” each time. For the same molecule, the Potency entry in assay [10], in assay [11], in assay [12], in assay [13], in assay [14] and in assay [15] was “inactive” each time. Besides, the Potency entry in [16], in [17], in assay [18], in assay [19] and in assay [20] was “inactive” each time. Besides, the result in assay [4] and in [5] was inactive.
